# Laboratory results published in PubChem BioAssay (NCATS).
# Results filed as inconclusive are left out. The source made the active and inactive calls.
# Assay: qHTS for identification of novel therapeutic agents for treatment of microphthalmiaassociated transcription factor (MiT) renal cell carcinoma (RCC) (AID 1963991)
# Details: TFE3-RCC UOK109 viability, CellTiter-Glo, 48 h; active = Z-AUC below -0.8 in all three lines
# Method in brief: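 Viability of three TFE3-fusion renal carcinoma lines measured by CellTiter-Glo after 48 h treatment with each of 1912 compounds at 11 concentrations. Responses scaled between DMSO (100%) and empty wells (0%) before curve fitting.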
# Potency is read from the fitted curve at half-maximal effect.
row,Structure (SMILES),Potency
1,C[C@@H]1O[C@@H](O[C@H]2CC[C@@]3(C)[C@H](CC[C@@H]4[C@H]3C[C@@H](O)[C@]3(C)[C@@H](C5=CC(=O)OC5)CC[C@]43O)C2)C[C@H](O)[C@@H]1O[C@H]1C[C@H](O)[C@H](O[C@H]2C[C@H](O)[C@@H](O)[C@@H](C)O2)[C@H](C)O1 (stereo in doubt),215 nM (active)
2,CO[C@H]1/C=C\O[C@@]2(C)Oc3c(C)c(O)c4c(O)c(c(C=NN5CCN(C6CCCC6)CC5)c(O)c4c3C2=O)NC(=O)C(C)=CC=C[C@H](C)[C@H](O)[C@@H](C)[C@@H](O)[C@@H](C)[C@H](OC(C)=O)[C@H]1C,105 nM (active)
3,CC[C@]1(O)C[C@H]2CN(CCC3=c4ccccc4=N[C]3[C@@](C(=O)OC)(c3cc4c(cc3OC)N(C)[C@H]3[C@@](O)(C(N)=O)[C@H](O)[C@]5(CC)C=CCN6CC[C@]43[C@@H]65)C2)C1,332 nM (active)
